The supplement of paper PMC12669032
“And” between values parts separate entries of the source, which are not always exact repeats. Identical values can stand only once.

Key:
Assay in all cases: growth AUC relative to DMSO control (median of replicates) (fraction); higher = more growth (less inhibition), active = hit call of the paper
Details in all cases: 20 µM; 24 h;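 active = AUC reduced over 20% with Padj below 0.05 in at least 2 of 3 replicates; inactive = otherwise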
Akkermansia muciniphila = system: Akkermansia muciniphila
How it was run: (§1)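 Gut bacterial monocultures in mGAM were treated with 20 µM compound (1% DMSO) and grown anaerobically at 37 °C in round-bottom 96-well plates from OD600 0.05. OD600 was read hourly for 24 h, with the minimum OD set to 0. Area under the growth curve was normalised to the plate median of solvent-only wells, or to row and column medians on the industrial chemical plate. Each value is the median of three biological replicates, each grown on a separate day.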

Bacteroides caccae = system: Bacteroides caccae
How it was run: as §1

Bacteroides clarus = system: Bacteroides clarus
How it was run: as §1

Bacteroides dorei = system: Bacteroides dorei
How it was run: as §1

Bacteroides stercoris = system: Bacteroides stercoris
How it was run: as §1

[1] = system: Bacteroides thetaiotaomicron
How it was run: as §1

Bacteroides uniformis = system: Bacteroides uniformis
How it was run: as §1

[2] = system: Bifidobacterium longum subsp. longum
How it was run: as §1

Clostridium difficile = system: Clostridium difficile
How it was run: as §1

Collinsella aerofaciens = system: Collinsella aerofaciens
How it was run: as §1

Measured: growth AUC

CCCN(CCC)c1c([N+](=O)[O-])cc(S(N)(=O)=O)cc1[N+](=O)[O-]
inactive: Akkermansia muciniphila 0.998 | Bacteroides caccae 0.956 | Bacteroides clarus 0.896 | Bacteroides dorei 0.932 | Bacteroides stercoris 0.809 | [1] 0.948 | Bacteroides uniformis 0.89 | [2] 0.987 | Clostridium difficile 0.975 | Collinsella aerofaciens 0.975

COC(=O)Nc1cccc(OC(=O)Nc2cccc(C)c2)c1
inactive: Akkermansia muciniphila 0.871 | Bacteroides caccae 0.991 | Bacteroides clarus 0.983 | Bacteroides dorei 1.02 | Bacteroides stercoris 0.99 | [1] 1.01 | Bacteroides uniformis 0.994 | [2] 1.03 | Clostridium difficile 1.02 | Collinsella aerofaciens 0.926

Nc1c(Cl)c(F)nc(OCC(=O)O)c1Cl
inactive: Akkermansia muciniphila 0.886 | Bacteroides caccae 1.01 | Bacteroides clarus 0.968 | Bacteroides dorei 1.01 | Bacteroides stercoris 0.999 | [1] 0.991 | Bacteroides uniformis 0.955 | [2] 0.917 | Clostridium difficile 1.01 | Collinsella aerofaciens 0.97

Cc1cc(C)nc(Nc2ccccc2)n1
inactive: Akkermansia muciniphila 0.869 | Bacteroides caccae 0.98 | Bacteroides clarus 0.957 | Bacteroides dorei 1 | Bacteroides stercoris 0.987 | [1] 0.957 | Bacteroides uniformis 0.97 | [2] 1 | Clostridium difficile 0.983 | Collinsella aerofaciens 0.999

CON(C)C(=O)Nc1ccc(Cl)cc1
inactive: Akkermansia muciniphila 0.997 | Bacteroides caccae 1.02 | Bacteroides clarus 0.983 | Bacteroides dorei 1.03 | Bacteroides stercoris 0.97 | [1] 1.03 | Bacteroides uniformis 0.999 | [2] 1.12 | Clostridium difficile 1 | Collinsella aerofaciens 1.02

COc1cnc(OC)n2nc(NS(=O)(=O)c3c(OCC(F)F)cccc3C(F)(F)F)nc12
inactive: Akkermansia muciniphila 0.962 | Bacteroides caccae 1.03 | Bacteroides clarus 1.01 | Bacteroides dorei 0.993 | Bacteroides stercoris 0.991 | [1] 1.01 | Bacteroides uniformis 1.01 | [2] 0.994 | Clostridium difficile 0.993 | Collinsella aerofaciens 0.991

CCOc1nc(NC)nc(NC(=O)NS(=O)(=O)c2ccccc2C(=O)OC)n1
inactive: Akkermansia muciniphila 0.947 | Bacteroides caccae 1.01 | Bacteroides clarus 1.01 | Bacteroides dorei 1.02 | Bacteroides stercoris 0.97 | [1] 0.988 | Bacteroides uniformis 0.998 | [2] 0.967 | Clostridium difficile 0.979 | Collinsella aerofaciens 0.992

CCC1COC(Cn2cncn2)(c2ccc(Cl)cc2Cl)O1 (stereo not given)
inactive: Akkermansia muciniphila 0.893 | Bacteroides caccae 0.992 | Bacteroides clarus 0.935 | Bacteroides dorei 0.976 | Bacteroides stercoris 0.938 | [1] 0.982 | Bacteroides uniformis 0.956 | [2] 0.976 | Clostridium difficile 0.994 | Collinsella aerofaciens 0.94

O=S1OC[C@@H]2[C@H](CO1)[C@]1(Cl)C(Cl)=C(Cl)[C@@]2(Cl)C1(Cl)Cl (stereo not given in full)
inactive: Akkermansia muciniphila 0.871 and 0.977 | Bacteroides caccae 0.96 and 1.01 | Bacteroides clarus 0.957 and 0.941 | Bacteroides dorei 0.965 and 0.954 | Bacteroides stercoris 0.913 and 0.734 | [1] 0.959 and 0.894 | Bacteroides uniformis 0.903 and 0.899 | [2] 0.963 and 0.916 | Clostridium difficile 0.98 and 0.994 | Collinsella aerofaciens 0.99 and 0.941

Cc1cccc(C)c1N
inactive: Akkermansia muciniphila 0.917 | Bacteroides caccae 1.04 | Bacteroides clarus 0.973 | Bacteroides dorei 1.01 | Bacteroides stercoris 1.03 | [1] 1.04 | Bacteroides uniformis 1.06 | [2] 1.04 | Clostridium difficile 0.997 | Collinsella aerofaciens 0.985

CCOC(=O)N(C)C(=O)CSP(=S)(OCC)OCC
inactive: Akkermansia muciniphila 1.11 | Bacteroides caccae 1.04 | Bacteroides clarus 0.999 | Bacteroides dorei 1.01 | Bacteroides stercoris 1.01 | [1] 0.994 | Bacteroides uniformis 0.991 | [2] 0.991 | Clostridium difficile 1.01 | Collinsella aerofaciens 0.997

N#Cc1nn(-c2c(Cl)cc(C(F)(F)F)cc2Cl)c(N)c1C(F)(F)F
active: Bacteroides clarus 0.741 | Clostridium difficile 0.609
inactive: Akkermansia muciniphila 1.08 | Bacteroides caccae 0.898 | Bacteroides dorei 0.773 | Bacteroides stercoris 0.626 | [1] 1.01 | Bacteroides uniformis 0.97 | [2] 0.858 | Collinsella aerofaciens 0.967

COP(=S)(OC)Oc1ccc([N+](=O)[O-])c(Cl)c1
inactive: Akkermansia muciniphila 1.04 | Bacteroides caccae 0.99 | Bacteroides clarus 0.973 | Bacteroides dorei 0.972 | Bacteroides stercoris 0.973 | [1] 0.993 | Bacteroides uniformis 0.943 | [2] 1.01 | Clostridium difficile 0.961 | Collinsella aerofaciens 0.958

Nc1c([N+](=O)[O-])ccc(Oc2ccccc2)c1Cl
inactive: Akkermansia muciniphila 0.741 | Bacteroides caccae 0.964 | Bacteroides clarus 0.861 | Bacteroides dorei 0.941 | Bacteroides stercoris 0.925 | [1] 0.941 | Bacteroides uniformis 0.978 | [2] 0.871 | Clostridium difficile 0.982 | Collinsella aerofaciens 0.897

Nc1nc(N)nc(N)n1
active: Bacteroides stercoris 0.792
inactive: Akkermansia muciniphila 0.956 | Bacteroides caccae 1.02 | Bacteroides clarus 0.881 | Bacteroides dorei 1.03 | [1] 0.968 | Bacteroides uniformis 0.972 | [2] 1.15 | Clostridium difficile 0.989 | Collinsella aerofaciens 1.03

CC1(C)C(C=C(Cl)Cl)C1C(=O)OC(C#N)c1ccc(F)c(Oc2ccccc2)c1 (mixture of isomers)
inactive: Akkermansia muciniphila 1.08 | Bacteroides caccae 1 | Bacteroides clarus 1.01 | Bacteroides dorei 0.995 | Bacteroides stercoris 0.95 | [1] 1.01 | Bacteroides uniformis 0.98 | [2] 0.975 | Clostridium difficile 0.979 | Collinsella aerofaciens 0.947

CCN(C(=O)n1nnn(-c2ccccc2Cl)c1=O)C1CCCCC1
inactive: Akkermansia muciniphila 0.87 | Bacteroides caccae 0.84 | [2] 0.988 | Clostridium difficile 0.992 | Collinsella aerofaciens 0.925
active: Bacteroides clarus 0.508 | Bacteroides dorei 0.513 | Bacteroides stercoris 0.118 | [1] 0.107 | Bacteroides uniformis 0.0622

CCC(=O)Nc1ccc(Cl)c(Cl)c1
inactive: Akkermansia muciniphila 0.797 | Bacteroides caccae 1 | Bacteroides clarus 0.978 | Bacteroides dorei 1.03 | Bacteroides stercoris 0.972 | [1] 0.988 | Bacteroides uniformis 0.969 | [2] 0.837 | Clostridium difficile 1.03 | Collinsella aerofaciens 0.999

COP(=S)(Oc1cc(Cl)c(Br)cc1Cl)c1ccccc1 (stereo not given)
inactive: Akkermansia muciniphila 0.925 | Bacteroides caccae 0.949 | Bacteroides clarus 0.928 | Bacteroides dorei 1.02 | Bacteroides stercoris 1.44 | [1] 0.98 | Bacteroides uniformis 0.993 | [2] 1.02 | Clostridium difficile 1.03 | Collinsella aerofaciens 0.976

CCOC(=O)C(O)(c1ccc(Cl)cc1)c1ccc(Cl)cc1
inactive: Akkermansia muciniphila 0.996 | Bacteroides caccae 0.872 | Bacteroides dorei 0.951 | [1] 0.874 | Bacteroides uniformis 0.991 | [2] 0.997 | Clostridium difficile 1.04 | Collinsella aerofaciens 0.978
active: Bacteroides clarus 0.78 | Bacteroides stercoris 0.376

[Cl][Sn]([c]1ccccc1)([c]1ccccc1)[c]1ccccc1
inactive: Akkermansia muciniphila 0.915 | Clostridium difficile 0.849
active: Bacteroides caccae 0.0272 | Bacteroides clarus 0.272 | Bacteroides dorei 0.0162 | Bacteroides stercoris 0.0164 | [1] 0.00729 | Bacteroides uniformis 0.0126 | [2] 0.303 | Collinsella aerofaciens 0.152

CC(C1CC1)C(O)(Cn1cncn1)c1ccc(Cl)cc1 (mixture of isomers)
inactive: Akkermansia muciniphila 1.04 | Bacteroides caccae 0.83 | Bacteroides clarus 0.987 | Bacteroides dorei 0.941 | Bacteroides stercoris 1.41 | [1] 0.893 | Bacteroides uniformis 0.929 | [2] 1.09 | Clostridium difficile 0.966 | Collinsella aerofaciens 0.926

COP(=S)(OC)Oc1ccc([N+](=O)[O-])cc1
inactive: Akkermansia muciniphila 1.18 | Bacteroides caccae 0.898 | Bacteroides clarus 1.03 | Bacteroides dorei 0.888 | Bacteroides stercoris 1.04 | [1] 0.975 | Bacteroides uniformis 0.96 | [2] 1.03 | Clostridium difficile 1.02 | Collinsella aerofaciens 0.955

COP(=S)(OC)Oc1ccc(SC)c(C)c1
inactive: Akkermansia muciniphila 0.903 | Bacteroides caccae 0.943 | Bacteroides clarus 0.952 | Bacteroides dorei 1 | Bacteroides stercoris 0.995 | [1] 1.03 | Bacteroides uniformis 0.977 | [2] 0.963 | Clostridium difficile 1.03 | Collinsella aerofaciens 0.977

CC(Oc1ccc(Cl)cc1Cl)C(=O)O (stereo not given)
inactive: Akkermansia muciniphila 1.09 | Bacteroides caccae 1.02 | Bacteroides clarus 0.987 | Bacteroides dorei 0.942 | Bacteroides stercoris 0.981 | [1] 1 | Bacteroides uniformis 0.979 | [2] 1.04 | Clostridium difficile 1.01 | Collinsella aerofaciens 0.976

Cc1occc1C(=O)Nc1ccccc1
inactive: Akkermansia muciniphila 0.899 | Bacteroides caccae 1 | Bacteroides clarus 0.958 | Bacteroides dorei 1.04 | Bacteroides stercoris 0.952 | [1] 1.02 | Bacteroides uniformis 1 | [2] 1.02 | Clostridium difficile 1.05 | Collinsella aerofaciens 0.959

CN(C)C(=O)Nc1cccc(C(F)(F)F)c1
inactive: Akkermansia muciniphila 0.966 | Bacteroides caccae 0.97 | Bacteroides clarus 0.983 | Bacteroides dorei 0.991 | Bacteroides stercoris 0.911 | [1] 0.967 | Bacteroides uniformis 1.02 | [2] 0.961 | Clostridium difficile 1.02 | Collinsella aerofaciens 0.997

CC(C)=CC1C(C(=O)OCc2cccc(Oc3ccccc3)c2)C1(C)C (mixture of isomers)
inactive: Akkermansia muciniphila 1.21 | Bacteroides caccae 0.961 | Bacteroides clarus 0.994 | Bacteroides dorei 0.917 | Bacteroides stercoris 1.01 | [1] 1 | Bacteroides uniformis 0.991 | [2] 0.864 | Clostridium difficile 1.02 | Collinsella aerofaciens 0.914
